Reference: the supplement of paper PMC6555819

Legend:
Experiment in all cases: PBM binding z-score (relative to random genomic background probes); higher = stronger binding; sequences stand for … in GC…GCGATTGACAGCGTAGAATGAAGG
[1] = test system: RARb homodimer (NR concentration 270 nM)
Procedure, shortened: (§1)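 Ligand-free nuclear receptor dimers were applied to custom Agilent 4×180K protein-binding microarrays whose double-stranded probes carried direct-repeat seeds, single-nucleotide variants, half-site ablations and random human genomic background sequences in 34-nt variable regions. Incubation lasted 1 h. Binding z-scores were computed against the random background probes from regression-normalized fluorescence.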

[2] = test system: RARg:RXRa (NR concentration 270 nM, RXRa partner concentration 90 nM)
Procedure, shortened: as §1

[3] = test system: RARg homodimer (NR concentration 270 nM)
Procedure, shortened: as §1

[4] = test system: RXRa DBDmut IVT, anti-RXR (DBD mutation: RXRa K156A/R161A, NR concentration 90 nM)
Procedure, shortened: as §1

[5] = test system: RXRa homodimer (NR concentration 180 nM)
Procedure, shortened: as §1

[6] = test system: THRa:RXRa (NR concentration 90 nM, RXRa partner concentration 90 nM)
Procedure, shortened: as §1

[7] = test system: THRa homodimer (NR concentration 90 nM)
Procedure, shortened: as §1

[8] = test system: VDR:RXRa (NR concentration 270 nM, RXRa partner concentration 90 nM)
Procedure, shortened: as §1

[9] = test system: VDR homodimer (NR concentration 270 nM)
Procedure, shortened: as §1

Sequence: CTACCAAGGCGAACAAGGTCGTTGATTACTATTC
- PBM binding z-score [1]: 0.781
- PBM binding z-score [2]: 0.29
- PBM binding z-score [3]: 0.0992
- PBM binding z-score [4]: 0.854
- PBM binding z-score [5]: 0.744
- PBM binding z-score [6]: 2.38
- PBM binding z-score [7]: 0.72
- PBM binding z-score [8]: 2.59
- PBM binding z-score [9]: 1.38

Sequence: ACTCGGAGGACATAGGTCAGAGCTACGCCAGTGA
- PBM binding z-score [1]: 2.6
- PBM binding z-score [2]: 3.03
- PBM binding z-score [3]: 2.28
- PBM binding z-score [4]: 0.527
- PBM binding z-score [5]: 2.26
- PBM binding z-score [6]: 2
- PBM binding z-score [7]: 0.0623
- PBM binding z-score [8]: 1.03
- PBM binding z-score [9]: 0.202

Sequence: CCAGACAGGTGAAAGGTAACTTAGTCTGGTACGC
- PBM binding z-score [1]: 0.975
- PBM binding z-score [2]: 1.23
- PBM binding z-score [3]: 0.78
- PBM binding z-score [4]: 0.208
- PBM binding z-score [5]: 2.05
- PBM binding z-score [6]: 0.818
- PBM binding z-score [7]: -0.205
- PBM binding z-score [8]: 0.744
- PBM binding z-score [9]: -0.23

Sequence: ACAGACAGGTGAGTGAATGTAACTCAGCTGGACG
- PBM binding z-score [1]: -0.316
- PBM binding z-score [2]: 0.386
- PBM binding z-score [3]: 0.453
- PBM binding z-score [4]: -0.311
- PBM binding z-score [5]: 0.676
- PBM binding z-score [6]: 0.0176
- PBM binding z-score [7]: -0.644
- PBM binding z-score [8]: -0.36
- PBM binding z-score [9]: -0.199

Sequence: AGTCAAAGTTCAGGACGAGGTAACATAAAGCACG
- PBM binding z-score [1]: 3.26
- PBM binding z-score [2]: 4.89
- PBM binding z-score [3]: 4.71
- PBM binding z-score [4]: 3.19
- PBM binding z-score [5]: 3.25
- PBM binding z-score [6]: 3.73
- PBM binding z-score [7]: 1.55
- PBM binding z-score [8]: 3.13
- PBM binding z-score [9]: 2.24

Sequence: TGAATGAGGTTAAAGATCAGGGACCGTGGCGTCG
- PBM binding z-score [1]: 0.662
- PBM binding z-score [2]: 2.38
- PBM binding z-score [3]: 0.948
- PBM binding z-score [4]: 0.631
- PBM binding z-score [5]: 3.61
- PBM binding z-score [6]: 2.39
- PBM binding z-score [7]: 0.453
- PBM binding z-score [8]: 1.77
- PBM binding z-score [9]: 0.608

Sequence: CGTCTAAGTTCAACTAAGGTAACGTAAAGCACGC
- PBM binding z-score [1]: 3.13
- PBM binding z-score [2]: 4.18
- PBM binding z-score [3]: 4.79
- PBM binding z-score [4]: 4.84
- PBM binding z-score [5]: 3.54
- PBM binding z-score [6]: 4.95
- PBM binding z-score [7]: 2.6
- PBM binding z-score [8]: 4.12
- PBM binding z-score [9]: 4.24

Sequence: CATTACGGGTCACTGACAGGTTATAGCATTTGGA
- PBM binding z-score [1]: 3.58
- PBM binding z-score [2]: 5.97
- PBM binding z-score [3]: 4.78
- PBM binding z-score [4]: 2.24
- PBM binding z-score [5]: 5.7
- PBM binding z-score [6]: 3.2
- PBM binding z-score [7]: 0.716
- PBM binding z-score [8]: 4
- PBM binding z-score [9]: 1.4

Sequence: CAGACTAGGTCACGAAAGGTCAAAGTCGAATGAC
- PBM binding z-score [1]: 5.63
- PBM binding z-score [2]: 7.9
- PBM binding z-score [3]: 8.73
- PBM binding z-score [4]: 2.27
- PBM binding z-score [5]: 8.34
- PBM binding z-score [6]: 4.96
- PBM binding z-score [7]: 2.29
- PBM binding z-score [8]: 6.8
- PBM binding z-score [9]: 4.05

Sequence: CTAGACAGGTGAAAGGTAACTCAGTCTGGTACGC
- PBM binding z-score [1]: 0.55
- PBM binding z-score [2]: 1.36
- PBM binding z-score [3]: 0.619
- PBM binding z-score [4]: -0.39
- PBM binding z-score [5]: 2.23
- PBM binding z-score [6]: 0.865
- PBM binding z-score [7]: -0.398
- PBM binding z-score [8]: 0.828
- PBM binding z-score [9]: -0.464

Sequence: CCAGGCAGGTGAAAGGTAACTCAGTCTGGTACGC
- PBM binding z-score [1]: 0.447
- PBM binding z-score [2]: 0.784
- PBM binding z-score [3]: 0.255
- PBM binding z-score [4]: -0.641
- PBM binding z-score [5]: 1.53
- PBM binding z-score [6]: 0.824
- PBM binding z-score [7]: -0.15
- PBM binding z-score [8]: 0.277
- PBM binding z-score [9]: -0.0369

Sequence: ATCTCTAGGTAACAAGTTCAATGAAAGAGAGGAC
- PBM binding z-score [1]: 2.24
- PBM binding z-score [2]: 2.06
- PBM binding z-score [3]: 1.8
- PBM binding z-score [4]: 2.15
- PBM binding z-score [5]: 1.31
- PBM binding z-score [6]: 1.76
- PBM binding z-score [7]: 1.19
- PBM binding z-score [8]: 2.67
- PBM binding z-score [9]: 3.97

Sequence: CCTACTGGGCCAGAGGTCATTGATTCCAATGCTC
- PBM binding z-score [1]: 4.02
- PBM binding z-score [2]: 4.51
- PBM binding z-score [3]: 3.89
- PBM binding z-score [4]: 1.52
- PBM binding z-score [5]: 4.88
- PBM binding z-score [6]: 3.22
- PBM binding z-score [7]: 1.09
- PBM binding z-score [8]: 4.47
- PBM binding z-score [9]: 3.61

Sequence: TCAGAGAGGTGAAGGTAACTCAGGTACGCAGTCG
- PBM binding z-score [1]: 1.34
- PBM binding z-score [2]: 1.54
- PBM binding z-score [3]: 1.36
- PBM binding z-score [4]: 1.31
- PBM binding z-score [5]: 1.85
- PBM binding z-score [6]: 2.04
- PBM binding z-score [7]: 0.401
- PBM binding z-score [8]: 0.999
- PBM binding z-score [9]: 0.316

Sequence: CCTGGGAGGACAACAGGAGGTCAGAGCTGCCAGA
- PBM binding z-score [1]: 3.72
- PBM binding z-score [2]: 3.71
- PBM binding z-score [3]: 3.6
- PBM binding z-score [4]: -0.219
- PBM binding z-score [5]: 2.29
- PBM binding z-score [6]: 3.05
- PBM binding z-score [7]: 1.32
- PBM binding z-score [8]: 1.99
- PBM binding z-score [9]: 1.37

Sequence: CCGGCTGGGGCAAGGTTACCATAACGCACAGCCA
- PBM binding z-score [1]: 1.41
- PBM binding z-score [2]: 1.14
- PBM binding z-score [3]: 1.27
- PBM binding z-score [4]: -1.12
- PBM binding z-score [5]: 1.14
- PBM binding z-score [6]: 1.03
- PBM binding z-score [7]: -0.0935
- PBM binding z-score [8]: -0.269
- PBM binding z-score [9]: -0.883
